# Screening data deposited in PubChem BioAssay by National Center for Advancing Translational Sciences (NCATS).
# HPGD inh: qHTS Assay for Inhibitors of HPGD (15-Hydroxyprostaglandin Dehydrogenase). actives 4.3% (n = 150,000). Potency, µM, without a hit: at the top dose activity change, negative = inhibition, most hits filed as inhibitors. 15-hydroxyprostaglandin dehydrogenase [NAD(+)] (Homo sapiens), P15428. purified HPGD, NADH fluorescence kinetic, PGE2 substrate. AID 894, 2007; also: potency is read from the fitted curve at half-maximal effect; % is scaled to controls: 0 for no effect and ±100 for the full control effect
# Target sequence (P15428 whole entry, looked up): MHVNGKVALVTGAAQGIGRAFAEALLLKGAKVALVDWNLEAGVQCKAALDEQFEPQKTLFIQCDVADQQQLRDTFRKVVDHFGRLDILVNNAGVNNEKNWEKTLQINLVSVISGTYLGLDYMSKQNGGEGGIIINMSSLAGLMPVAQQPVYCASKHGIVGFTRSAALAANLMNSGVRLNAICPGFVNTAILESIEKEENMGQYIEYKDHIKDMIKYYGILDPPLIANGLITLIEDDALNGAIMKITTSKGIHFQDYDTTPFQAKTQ
#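 20 nM HPGD preincubated 15 min at room temperature with compound in 50 mM Tris-HCl pH 8, 0.01% Tween 20. Started with 1 mM NAD+ and 30 uM prostaglandin E2; NADH fluorescence (360/450 nm) read 5 times over 30-s intervals, last minus first.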
# PNC inhibitor: High Content Assay for Compounds that inhibit the Assembly of the Perinucleolar Compartment; PC3M PTB-GFP, PNC prevalence imaging, 16 h; stronger effect = lower value; activity change (PNC), negative = inhibition, % at 10 µM; actives 3.1% (n = 140,000);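 active = readout at or below -70, meaning at least 70% loss of cells showing the perinucleolar compartment, a nuclear body marking cancer cells; inconclusive = readout between -30 and a set limit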;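 also: plate controls were DMSO wells for no effect and camptothecin positive control wells for full effect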
#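 PC3M cells stably expressing PTB-GFP, 750–1000 cells/well, treated 16 h at 37 °C with compound (23 nl of library stock), in duplicate. After paraformaldehyde fixation and Hoechst stain, imaged at 20x; PNC prevalence scored by image analysis.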
# HttQ103 aggreg: qHTS Multiplex Assay to Identify Dual Action Probes in a Cell Model of Huntington: Aggregate Formation (GFP). Potency, µM (doses to about 46.1 µM), for the others: at the top dose activity change, negative = inhibition, hits mostly inhibitors. AID 1688, 2009. PC12 HttQ103-GFP aggregates, Acumen cytometry, 40 h. actives 1.1% (n = 220,000); active = well fitted curve in the direction sought with a large enough effect; inconclusive = small, poorly fitted or top-dose-only effect, or another doubt; inactive = no such curve, though single readings can be large; an effect the other way counts as inactive or inconclusive; also: potency is read from the fitted curve at half-maximal effect; % is scaled to controls: 0 for no effect and ±100 for the full control effect; nearly all actives have a fitted effect of over 60% in size
#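 Huntingtin Q103 exon 1–GFP aggregates in induced PC12 cells (100 nM tebufenozide) were quantified by cytometry from lysates, with compounds dosed in titration.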
# ALDH1A1 block: qHTS Assay for Inhibitors of Aldehyde Dehydrogenase 1 (ALDH1A1) | Purified ALDH1A1, NADH fluorescence, propionaldehyde substrate | AID 1030, 2008 | Potency, µM (series often up to 75.3 µM), inactives show at the top dose activity, negative = inhibition, most hits filed as inhibitors | Aldehyde dehydrogenase 1A1 (Homo sapiens), P00352 | actives 7.3% (n = 220,000);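 also: potency is read from the fitted curve at half-maximal effect; plate controls were no enzyme wells and a reference inhibitor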
# RGS12 GoLoco inh: qHTS Assay for Inhibitors of RGS12 GoLoco Motif Activity (Red Fluorophore) | Guanine nucleotide-binding protein G(i) subunit alpha-1 (Homo sapiens), P63096 | Gai1:RGS12 GoLoco peptide FP, rhodamine, 10 min | Potency, µM (titrated, usually from 61.6 µM), inactives show top-dose activity, negative = inhibition, actives largely listed as inhibitors | actives 0.44% (n = 230,000) | AID 880, 2007; active = well fitted inhibition curve with a large enough effect, not every such curve was filed as active; inactive = no such curve, though single readings can be large or run the other way; also: potency is read from the fitted curve at half-maximal effect; % is scaled to controls: 0 for no effect and ±100 for the full control effect; nearly all actives have a fitted effect of over 30% in size
# HTT cytoprotect: qHTS Multiplex Assay to Identify Dual Action Probes in a Cell Model of Huntington: Cytoprotection (ATP) | actives 0.14% (n = 230,000) | Potency, µM (highest dose often 56.4 µM), for inactives: cytoprotection (ATP increase), actives largely listed as activators | PC12 HTT-Q103 induced, cytoprotection, ATP luminescence, 40 h | AID 1471, 2008; active = well fitted curve in the direction sought with a large enough effect; inconclusive = small, poorly fitted or top-dose-only effect, or another doubt; inactive = no such curve, though single readings can be large; an effect the other way counts as inactive or inconclusive; also: potency is read from the fitted curve at half-maximal effect; % of control where 0% means no effect; nearly all actives have a fitted effect of over 45% in size
#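 Compounds added alongside 100 nM tebufenozide, which induces toxic Q103 huntingtin exon 1-GFP in stable PC12 cells; surviving cells quantified by luminescent ATP measurement. Medium: phenol red-free DMEM, 5% equine and 5% calf serum.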
# The depositor's hits bear a star; ? = inconclusive; · = not tested or not shown; ! = not confirmed by another sample; [ ] = dose if it differs, or a comment. Sampled rows, rich in hits. Any-hit rate of the full collection: about 11%. Unless noted, calls follow the shape of the dose curve; as a rule, active = well fitted inhibition curve with a large enough effect (not every such curve was filed as active); inconclusive = small, poorly fitted or top-dose-only effect, or another doubt; inactive = no such curve, though single readings can be large or run the other way.
SMILES,HPGD inh,PNC inhibitor,HttQ103 aggreg,ALDH1A1 block,RGS12 GoLoco inh,HTT cytoprotect
COc1ccc(C(=O)CN2C(=O)C(C)(C)Oc3ccc(C(=O)N4CCCCCC4)cc32)cc1,8.9µM*,-25,20%,-9%,-1%,0%[10 µM]
Cc1ccc(NC(CC(=O)c2ccccc2)C(=O)O)cc1Cl (stereo not given),·,·,10%[9.22 µM],·,-9%,-3%[10 µM]
CN(C)S(=O)(=O)c1ccc(C(=O)Nc2nnc(-c3cccs3)o2)cc1,·,·,?,10%,8%,28%[10 µM]
O=C(c1cc2c(s1)CCCC2)N1CCN(C(=O)C2CCCO2)CC1 (stereo not given),-4%,-28,4%,?,1%,-1%[1.9 µM]
Cc1nc2ccccc2n1C(=O)c1ccccc1[N+](=O)[O-],-20%,-2,0.14µM*,0%,-4%,·
COc1ccccc1NC(=O)COc1ccc(/C=N/NS(=O)(=O)c2ccc(C)cc2)cc1,16µM*,?,8%,?,5%,-15%
Cn1c(CNC(=O)c2ccc(Cl)c(Cl)c2)nnc1SCC(=O)Nc1sc2c(c1C#N)CCCC2,-22%,62,-11%,-17%,0%,-31%
Cc1cc(C)cc(C(=O)NC(=S)Nc2ccc(Cc3ccncc3)cc2)c1,-6%,41,-9%,?,-2%,-5%[10 µM]
COc1ccc(C(=O)NC(=S)N2CCOCC2)cc1OC,·,·,-4%[9.22 µM],-4%,6%,6%[10 µM]
COc1cc(C=O)ccc1OCCOc1ccccc1[N+](=O)[O-],?,36,-6%,?,2%,·
C=CCOC(=O)C(C(C)=O)C(NC(=O)OC)c1ccc(Cl)cc1 (stereo not given),·,·,·,11%[13.5 µM],·,-12%[10 µM]
Cc1cc([N+](=O)[O-])nn1CCCC(=O)Nc1sc2c(c1C(N)=O)CCCC2,4.5µM*,-3,-2%,7%,1%,3%[10 µM]
O=C1C(=O)c2c(C(=O)c3ccccc3)coc2-c2ccccc21,22µM*,5,?,?,6%,-83%[10 µM]
COc1cccc(C2c3c(oc4ccccc4c3=O)C(=O)N2CCCN2CCOCC2)c1 (stereo not given),-11%,?,7%,?,-8%,0%
c1cc(CSc2ncnc3nc[nH]c23)ccn1,-5%,·,·,6%[13.5 µM],-2%[14.2 µM],0%[10 µM]
COC(=O)c1ccc(C(NC(=O)OCc2ccccc2)/C(F)=C/[C@@H](C)C(=O)NCCc2c[nH]c3ccc(OC)cc23)cc1 (stereo not given in full),-13%,·,·,?,-2%,1%
N#CC1=C(N)NC(SCc2ccccc2)=C(C#N)C12CCCCC2,-27%,19,?,13µM*,9%,-25%
O=C(COc1ccc(Br)cc1Br)NC(=S)N1CCCc2ccccc21,-17%,60,?,11µM*,-1%,4%
O=C(NC(=S)Nc1ccc(S(=O)(=O)N2CCCC2)cc1)C1CCC1,3%,4,27%,?,-7%,·
O=C(c1ccc(CN2CCc3ccccc3C2)cc1)N1CCCCC1,2.5µM*,-16,-25%,?,10%,-10%
Cc1cc2oc(=O)cc(CN3CCCc4ccccc43)c2cc1C,-18%,-1,0%,25µM*,43%,2%
Cc1cccc(N(CC(=O)NCc2ccc3c(c2)OCO3)C(=O)CCC(=O)Nc2ccccn2)c1C,-15%,23,-14%,28µM*,5%,6%
Cc1cc(C)n2c(-c3ccccc3Cl)nnc2n1,?,-109*,9%,?,5%,·
CC(C)COCC(CN(Cc1ccccc1)c1ccccc1)N1CCCC1 (stereo not given),4%,·,?,-12%,11µM*!,-141%
NC(=O)c1ccccc1NC(=O)CCc1ccccc1,-17%,1,4%,6%,-1%,-9%
